Luciferase inh: inhibitors of firefly luciferase; P08659; purified firefly luciferase, luminescence, 8 min; Potency, µM (titrated, usually from 57.1 µM), hits mostly inhibitors; hit rate 2.2% among 72,000; active = well fitted inhibition curve with a large enough effect; inconclusive = small, poorly fitted or top-dose-only effect; also: nearly all actives have a fitted effect of over 40% in size
Target sequence (P08659 whole entry, looked up): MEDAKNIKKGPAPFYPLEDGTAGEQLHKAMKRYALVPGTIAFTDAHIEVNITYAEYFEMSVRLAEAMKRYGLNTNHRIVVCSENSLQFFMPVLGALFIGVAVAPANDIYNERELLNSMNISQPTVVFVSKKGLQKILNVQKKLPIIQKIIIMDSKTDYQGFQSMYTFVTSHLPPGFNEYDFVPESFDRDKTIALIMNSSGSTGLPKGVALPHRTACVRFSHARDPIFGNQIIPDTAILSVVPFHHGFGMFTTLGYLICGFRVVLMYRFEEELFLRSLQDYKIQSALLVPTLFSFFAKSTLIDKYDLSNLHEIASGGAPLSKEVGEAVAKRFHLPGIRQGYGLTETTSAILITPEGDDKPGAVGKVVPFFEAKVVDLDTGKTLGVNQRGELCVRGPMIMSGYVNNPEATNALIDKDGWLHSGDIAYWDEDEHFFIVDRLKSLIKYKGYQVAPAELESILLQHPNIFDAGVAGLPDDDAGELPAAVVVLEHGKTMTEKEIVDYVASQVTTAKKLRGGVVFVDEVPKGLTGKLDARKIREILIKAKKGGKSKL
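Inhibition of light generation by firefly luciferase from ATP and luciferin was profiled with concentration-response curves per sample, ATP held at 10 uM within the enzyme's linear range. Plates were read by luminescence after an 8-minute ambient incubation.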
PK Bst: alters activity of Bacillus stearothermophilus pyruvate kinase. purified pyruvate kinase, luminescence ATP production; ribose 5-phosphate activator present at AC10. Potency, µM. hit rate 1.2% among 51,000. AID 361; in the data active = potency below about 11 µM; inconclusive = mostly about 12 µM to 25 µM;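 the screen sought inhibitors and activators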
GBA mod: alters purified human glucocerebrosidase activity. P04062. purified enzyme, resorufin glucoside fluorescence (screen aimed at inhibitors), 20 min. Potency, µM. hit rate 1.1% among 48,000; in the data active = potency below about 15 µM; inconclusive = mostly about 16 µM to 33 µM;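 also: the screen sought inhibitors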
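Normal human glucocerebrosidase (0.2 nM final) was assayed with resorufin β-D-glucopyranoside (30 uM final) in 50mM citric acid/KH2PO4, 10mM sodium taurocholate, 0.01% tween-20, pH 5.9. Compounds were titrated; fluorescence (Ex 548, Em 600) read after 20 min at RT.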
Each line names hits and unclear results; the compound was inactive in the other large screens. In the library only some 3.4% were active in any assay of this set; here they are far more common.

CCOC(=O)c1cnc(-n2nc(C)cc2C)nc1Nc1ccc(N(C)C)cc1	none
O=C(c1ccncc1)N1CCC[C@@]2(CCN(c3ccccn3)C2)C1	none (no result: PK Bst, GBA mod)
CCOc1ccc(NC(=O)c2ccc(N)cc2)cc1	Luciferase inh 13µM (no result: PK Bst, GBA mod)
O=C(CSc1nnc(COc2cccc3cccnc23)o1)c1ccc(F)cc1	PK Bst 10
COc1cccc(Cn2c(=O)cnc3cnc(OCc4ccccc4)nc32)c1	none (no result: PK Bst, GBA mod)
O=C(c1ccccc1-c1nc(-c2ccc(Cl)cc2)no1)N1CCCC1	none
COc1ccc(C(c2sc3ncnn3c2O)N2CCN(c3ccccc3F)CC2)cc1OC (configuration not stated)	Luciferase inh 10µM (no result: PK Bst, GBA mod)
N#CCSc1nc2c(sc(=S)n2Cc2ccco2)c(=O)n1-c1ccc(F)cc1	GBA mod 6
Cc1ccc(-n2ncc3c(=O)n(CC#N)cnc32)cc1C	none
O=C1O/C(=C\Br)CC[C@@H]1c1cccc2ccccc12	none (no result: PK Bst, GBA mod)
CCOC(=O)CC1=C(C(=O)OCC)C(c2cc(OC)c(OC)cc2OC)C(C#N)=C(N)O1 (configuration not stated)	none (no result: GBA mod)
Cc1c(Nc2ncccc2C(=O)O)cccc1C(F)(F)F	none (no result: PK Bst, GBA mod)
O=C(Nc1ccc2c(c1)OCO2)C1CCCN1C(=O)OCc1ccccc1 (configuration not stated)	none (no result: PK Bst, GBA mod)
COc1cccc(C(c2sc3nc(C)nn3c2O)N2CCN(c3ccccc3F)CC2)c1 (configuration not stated)	none (no result: PK Bst, GBA mod)
C=CCn1c(-c2c[nH]c3ccccc23)n[nH]c1=S	none
COC(=O)C1=C(C)NC(C)=C([N+](=O)[O-])[C@H]1c1ccccc1C(F)(F)F	none (no result: PK Bst, GBA mod)
CCCc1c(C)c2cccc(C)c2[nH]c1=O	none (no result: PK Bst, GBA mod)
O=C(Nc1ccc(-c2nc3cccnc3s2)cc1)c1ccco1	Luciferase inh 3.2µM (no result: PK Bst, GBA mod)
Cc1noc(C)c1-c1ccc2ncnc(NC3CC3)c2c1	none (no result: PK Bst, GBA mod)
CCN(CC)CCCN1C(=O)c2oc3ccccc3c(=O)c2C1c1cccnc1 (configuration not stated)	none
Cc1nn(CC(=O)Nc2ccccc2)c(=O)c2ccccc12	none
COc1cc(C(=O)Nc2cc(C)ccn2)cc(OC)c1OC	none
CC(C)(C)c1ccc(S(=O)(=O)NCCc2ccncc2)cc1	GBA mod inconclusive
N#CCCn1c(=O)c(-c2cccs2)nc2cnc(OCc3ccccc3)nc21	none (no result: PK Bst, GBA mod)
O=C1[C@H]2[C@H]3[C@H](O)[C@H](O)C/C(=N/OC[C@@H](O)COCc4ccco4)[C@@H]3CC[C@@H]2C(=O)N1C[C@@H]1CCCO1	none (no result: PK Bst, GBA mod)
COc1ccc2[nH]cc(CCNc3nc(-c4ccc(C(=O)N(C)C)cc4)nc4ccccc34)c2c1	none (no result: PK Bst, GBA mod)
COc1cccc(OC)c1C(=O)Nc1ccc(N2CCN(S(C)(=O)=O)CC2)cc1	none
CCC(=O)Nc1ccc(C(=O)Cn2nc(C(=O)O)c3ccccc3c2=O)cc1	GBA mod 4.6
C[C@@]12C[C@H](O)[C@@H]3[C@H](CCC4=CC(=O)CC[C@]43C)[C@H]1CC[C@@H]2c1csc(-c2ccccc2)n1	none (no result: PK Bst, GBA mod)
O=C(NCCN1CCOCC1)c1cccc(Cl)c1	GBA mod inconclusive
N[C@H](Cn1ccc(=O)c(O)c1)C(=O)O	none (no result: PK Bst, GBA mod)
CC(=O)N(C)c1nc(-c2ccc(Cl)cc2)cs1	none
O=C(c1cnccn1)N1CCC[C@@]2(CCN(Cc3ccccc3)C2)C1	none (no result: PK Bst, GBA mod)
O=C1c2oc3ccccc3c(=O)c2C(c2cccnc2)N1Cc1ccco1 (configuration not stated)	Luciferase inh 3.2µM, GBA mod inconclusive
O=C(c1ccccc1)c1cc(-c2ccccc2)on1	Luciferase inh 1.6µM, PK Bst 1.9 (no result: GBA mod)
COc1cccc2[nH]c3c(N4CCCC(C)C4)ncnc3c12 (configuration not stated)	Luciferase inh 13µM (no result: PK Bst)
O=c1c2ccccc2[nH]c(=S)n1C1CCCCC1	GBA mod 14
CC(C)COc1ccc(-c2nnc(-c3ccco3)o2)cc1	Luciferase inh 16µM, PK Bst 9.5
CCCc1[nH]n(-c2nc3ccccc3s2)c(=O)c1C=NCC1CCCO1 (configuration not stated)	GBA mod 13 (no result: PK Bst)
CC(C)CO/N=C1/C[C@@H](O)[C@@H](O)[C@@H]2[C@@H]3C(=O)N(C(C)(C)C)C(=O)[C@H]3CC[C@H]12	none (no result: PK Bst, GBA mod)
O=C1c2ccccc2C(Cc2ccncc2)(Cc2ccncc2)c2ccccc21	none (no result: PK Bst, GBA mod)
NCCC[C@@H](N)C(=O)O	none (no result: PK Bst, GBA mod)
CCCc1ccc(S(=O)(=O)NCCc2ccncc2)cc1	GBA mod 7.1
COc1cccc(-c2cc3nc(-c4ccccc4)cc(N4CCC5(CC4)OCCO5)n3n2)c1	none (no result: PK Bst)
CN(C)C(=O)c1ccc(-c2ccc3ncnc(NCc4ccccc4)c3c2)cc1	none (no result: PK Bst, GBA mod)
Cc1[nH]n(-c2ccccc2)c(=O)c1/C=N/O	none (no result: PK Bst, GBA mod)
CNc1nc(-c2ccccc2C)nc2ccccc12	none (no result: PK Bst, GBA mod)
CCCCCCc1ccc(-c2ncc(N)cn2)cc1	none (no result: PK Bst, GBA mod)
COC(=O)N1CCC2(CC1)CN(c1ccccc1)C2	none (no result: PK Bst, GBA mod)
COc1ccccc1CN1CCC2(CC1)CCN(C(=O)c1cccn1C)CC2	none (no result: PK Bst, GBA mod)
O=C1c2oc3ccc(Cl)cc3c(=O)c2C(c2cccnc2)N1Cc1ccco1 (configuration not stated)	Luciferase inh 13µM (no result: PK Bst)
CN1CCN(Cc2nc3c(c(=O)n(C)c(=O)n3C)n2Cc2ccccc2Cl)CC1	Luciferase inh 13µM (no result: PK Bst, GBA mod)
O=C(O)c1cccc(COc2ccccc2Cl)c1	Luciferase inh 6.3µM, PK Bst 6.7
O=C(NCCN1CCOCC1)NC1(C(F)(F)F)Oc2ccc(Cl)cc2O1 (configuration not stated)	GBA mod 9.8
C[C@@H]1C[C@@]2(C)Oc3ccccc3[C@H]3OC[C@]1(COC(=O)Nc1ccccc1)[C@@H](C)[C@@H]32	none (no result: PK Bst, GBA mod)
Cc1ccnc(NC(=O)Nc2ccc3c(c2)N(C)C(=O)CS3)c1	none
Cc1ccc(C)c(N2CCN(C(=O)c3ccc(NS(=O)(=O)c4c(C)noc4C)cc3)CC2)c1	GBA mod inconclusive
CCOC(=O)C1CCCN(c2ncnc3c2[nH]c2cccc(OC)c23)C1 (configuration not stated)	none (no result: PK Bst)
COc1ccc(Oc2ncc3nc(-c4ccc(F)cc4)c(=O)n(CCC#N)c3n2)cc1	none (no result: PK Bst, GBA mod)
c1ccc(Nc2ncnc3ccc(-c4cccnc4)cc23)cc1	none (no result: PK Bst, GBA mod)
CC(=O)Nc1ccc2oc(-c3ccccc3Br)nc2c1	Luciferase inh 10µM, PK Bst inconclusive
COc1ccc(C(c2sc3ncnn3c2O)N2CC(C)OC(C)C2)cc1OC (configuration not stated)	Luciferase inh 13µM (no result: PK Bst, GBA mod)
CCOc1ccc(OCc2cccc(C(=O)N3CCOCC3)c2)cc1	Luciferase inh 5µM, PK Bst 8.5
CC(C)=NOC[C@@H](O)[C@@H]1O[C@@H]2OC(C)(C)O[C@@H]2[C@H]1O	none (no result: PK Bst, GBA mod)
COc1ccccc1Cn1c(=O)[nH]c2cccnc21	none
CCCc1nc2ccccc2c(=O)n1/N=C/c1ccc(O)cc1O	none
COc1ccccc1-c1nccc(NCc2cccs2)n1	none (no result: PK Bst, GBA mod)
Cn1c(=O)c2c(ncn2CCSS(=O)(=O)O)n(C)c1=O	none (no result: PK Bst, GBA mod)
COCCNc1ccnc(-c2ccccc2C(F)(F)F)n1	none (no result: PK Bst, GBA mod)
COc1ccccc1CNC(=O)c1ccc(NS(=O)(=O)c2c(C)noc2C)cc1	GBA mod inconclusive
Cc1ccc(C(=O)Nc2ncc(Cc3ccccc3)s2)o1	Luciferase inh 13µM, PK Bst inconclusive
CC1CCC(n2c(=S)[nH]c3ccccc3c2=O)CC1 (configuration not stated)	none (no result: PK Bst, GBA mod)
C[C@@H](c1ccccc1)N1C(=O)[C@H]2[C@H]3[C@H](O)[C@H](O)C/C(=N/OCc4ccccc4)[C@@H]3CC[C@@H]2C1=O	none (no result: PK Bst, GBA mod)
Cc1cc2nc3[nH]c4c(Cl)cc(Cl)cc4c3nc2cc1C	none (no result: PK Bst, GBA mod)

Source: PubChem (National Center for Advancing Translational Sciences (NCATS))
